# Compound activity deposited in PubChem BioAssay by National Center for Advancing Translational Sciences (NCATS).
# Hits are enriched below; roughly 2.3% of the tested compounds scored in any of these assays.
# uPA generation: blocks generation of uPA at the cell surface. cell surface uPA generation assay, qHTS. Potency, µM (series often up to 38.3 µM), inactives show at the top dose activity change, negative = inhibition, usual class: inhibitors. hit rate 0.31% among 330,000. AID 540303; active = well fitted inhibition curve with a large enough effect; inconclusive = small, poorly fitted or top-dose-only effect; inactive = no such curve, though single readings can be large or run the other way; tested in mouse RAW 264.7 cells; note: % is set by controls: 0 for no effect and ±100 for the full control effect; nearly all actives have a fitted effect of over 55% in size
# FUS yeast rescue: suppressors of FUS proteinopathy in yeast | Potency, µM (highest dose often 76.6 µM), most hits filed as activators | hit rate 0.24% among 390,000 | AID 1347120 | S. cerevisiae FUS-expressing, growth rescue, OD600, 24 h;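 note: plate controls were DMSO vehicle for no effect and reference control for full effect; nearly all actives have a fitted effect of over 55% in size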
#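 Restored growth of FUS-toxic S. cerevisiae, read as 600 nm absorbance after 24 h at 30C in galactose medium (starting OD 0.005). Controls CP55940 and DMSO.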
# Abeta rescue: restores growth of yeast expressing A-beta42 peptide; yeast expressing A-beta42, growth rescue, OD600, 48 h; response scale: 0% DMSO, 100% iron-clioquinol control; Potency, µM (highest dose often 46.1 µM), most hits filed as activators; hit rate 0.063% among 410,000; AID 1347071; note: nearly all actives have a fitted effect of over 55% in size
#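 Growth rescue measured by 600 nm absorbance after 48 h yeast culture at 30 C with compound. Values normalized between DMSO and an equimolar ferric chloride plus clioquinol control.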
# BCR signal inh: inhibitors of chronic active B-cell receptor signaling; AID 493014; Potency, µM (top dose mostly 46.1 µM), for inactives: top-dose activity change, negative = inhibition, hits mostly inhibitors; hit rate 0.05% among 340,000; ABC-DLBCL IkBa-CBG/CBR reporter, luminescence ratio, 4 h; active = well fitted inhibition curve with a large enough effect in the signal ratio, with a control signal flat, not every such curve was filed as active; inconclusive = small, poorly fitted or top-dose-only effect, or effect the other way, or a change in a side signal; the % refers to the signal ratio;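 note: plate controls were basal doxycycline-induced cells for no effect and cells given 10 µM MG132 for full effect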
#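 TMD8 ABC-DLBCL cells carrying doxycycline-inducible green luciferase fused to IkappaBalpha plus unfused red luciferase were exposed to compounds (up to 46 uM) for 4 hrs at 37C. Activity came from the overlap-corrected green/red luminescence ratio.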
# aSyn rescue: rescues yeast growth from alpha-synuclein toxicity. hit rate 0.14% among 370,000. Yeast expressing alpha-synuclein, growth rescue, BacTiter-Glo, 24 h. Potency, µM (top dose mostly 46.1 µM), without a hit: at the top dose growth rescue (activation), hits mostly activators; note: % of control where 0% means no effect; nearly all actives have a fitted effect of over 65% in size
#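 Readout is rescue of growth in alpha-synuclein-expressing yeast, so inhibitors of toxicity appear as activators. Growth after 24 hr at 30 deg C in galactose medium is quantified by luminescence.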
# TDP-43 yeast inh: inhibitors of TDP-43 toxicity in yeast; TDP-43 expressing yeast growth rescue, BacTiter-Glo, 24 h; Potency, µM (series often up to 46.1 µM), inactives show top-dose growth rescue (activation), hits mostly activators; hit rate 1.8% among 410,000; note: % of control where 0% means no effect; nearly all actives have a fitted effect of over 50% in size
#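 In this qHTS, compounds that restore growth of yeast expressing TDP-43 appear as activators. Cells (OD600=0.02, galactose medium, raffinose-pregrown) are incubated with compound 24 hr at 30 deg C and growth is quantified by BacTiter-Glo.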
# * marks the source's active call; other numbers are inactive results; i = inactive; ? = inconclusive; / = not tested or not shown; ! = not confirmed by another sample. Unless noted, calls come from the whole dose curve; as a rule, active = well fitted curve in the direction sought with a large enough effect; inconclusive = small, poorly fitted or top-dose-only effect, or another doubt; inactive = no such curve, though single readings can be large; an effect the other way counts as inactive or inconclusive. Potency is the fitted concentration of half-maximal effect.
SMILES,uPA generation,FUS yeast rescue,Abeta rescue,BCR signal inh,aSyn rescue,TDP-43 yeast inh
COc1ccc(-c2[nH]ncc2CN2CCN(Cc3cccs3)CC2)c(F)c1,3%,i,i,-8%,-5%,-6%
CCCCCSc1nc2c(c(=O)[nH]c(=O)n2C)n1CC,?,i,i,/,-9%,13µM*
CCOC(=O)c1c(CSc2ccc(C)cc2)oc2ccc(O)cc12,1%,i,i,-19%,-13%,22µM*
CC(=O)Oc1ccc(Oc2ccc(-c3noc(C)n3)cc2)cc1,-12%,i,i,2%,-13%,11µM*
Cc1ccccc1OCC(=O)Nc1ccccc1NC(=O)c1ccco1,-1%,i,i,6%,7%,6%
Cc1ncoc1C(=O)N1CCCC(C(=O)c2ccc(-c3ccccc3)c(F)c2)C1 (stereo unspecified),-8%,?,i,-3%,-40%,22µM*
O=C1/C(=C/c2cccs2)Sc2ccccc21,-21%,/,i,?,-2%,15%
Cc1ccccc1OCCCCn1c(C2CC(=O)N(c3ccccc3Cl)C2)nc2ccccc21 (stereo unspecified),/,i,?,/,/,11µM*
O=C(CSc1nc2ccccc2[nH]1)c1ccccc1F,-2%,i,i,?,0%,-4%
COc1ccc(CC(=O)N2CCCC2)c(OC)c1,5%,i,i,3%,-5%,2%
O=c1[nH]c(=O)c2cn[nH]c2[nH]1,0%,i,i,2%,5%,-15%
COc1ccc(NC(=O)Nc2cccc3c2O[C@H](CN(C)C(=O)Nc2ccc(OC)cc2)[C@@H](C)CN([C@H](C)CO)C3=O)cc1,-16%,32µM*,i,1%,1%,3%
CCOC(=O)CC(NS(=O)(=O)c1ccc2[nH]c3c(c2c1)CCCC3)c1ccccc1Cl (stereo unspecified),/,?,i,?,16µM*,20µM*
c1coc(-c2nnc3sc(Cc4cccs4)nn23)c1,/,10µM*,i,6%,-4%,-6%
Cn1cc(CN2CCCC(C(=O)Nc3ccc(-c4cccc(F)c4)cc3)C2)cn1 (stereo unspecified),8.9µM*,i,/,1%,-4%,-9%
CCC(=O)Nc1cccc(C(=O)OCc2cccc([N+](=O)[O-])c2)c1,6%,i,i,-5%,-9%,11µM*
O=C(CS(=O)(=O)c1nc(-c2ccc(Cl)cc2)cn1-c1ccccc1)Nc1cccc(Cl)c1,/,?,i,/,/,?
CCCCCCCC[n+]1cccc2c3ccccc3ccc21,0.89µM*,i,i,?,-5%,-22%
c1ccc2[nH]c(CNc3nc(N4CCOCC4)nc4c3ncn4-c3ccsc3)nc2c1,/,i,/,/,/,/
NS(=O)(=O)c1ccc(NC(=S)NC(=O)/C=C/c2cccs2)cc1,11%,i,i,0%,1%,-1%
Cc1cc(C)c2c(n1)SCC(=O)N2CC(=O)Nc1cccc(Cl)c1,3%,i,i,6%,-2%,3%
CCOc1ccc(Cn2c(=O)sc3ccccc32)cc1OC,4%,i,i,-15%,?,13µM*
CCCCCCCCCC[n+]1cccc2cc(Cl)ccc21,/,/,/,/,-13%,/
Cc1cccc2sc(NC(=O)C3CC3)nc12,4%,i,i,-9%,-23%,11µM*
CN(C)S(=O)(=O)Oc1ccsc1C(=O)Nc1ccc(Br)cc1,-3%,i,?,12%,10%,13µM*
OC(c1cccc(Cl)c1)c1nc(-c2cc3ccccc3o2)cs1 (stereo unspecified),/,i,i,/,-44%,35µM*
O=C(COc1ccccc1Cl)c1ccc[nH]1,-4%,i,i,1%,10%,20%
Oc1ccccc1-c1cnc2cccnn12,/,i,i,/,0%,0%
Cc1ccccc1C=O,-2%,i,i,-2%,3%,24%
